Test results taken from publication PMC5540273 (PLoS ONE, 2017).

tested on: TNK2; conditions: concentration: 1 μM, replicates: in singlicate; n = 1
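Note: KINOMEscan kinase panel screen.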

Row | Compound | %Inh [%]
1 | Cc1ccc(C)c(NC(=O)Nc2ccc(C)c(-c3ccc(C(=O)Nc4ccncc4)cc3)c2)c1 [GSK1398473] | 36
2 | CCNc1nccc(-c2c(-c3ccc(F)cc3)ncn2C2CCN(C)CC2)n1 | 0
3 | Cc1ccc(NC(=O)c2cccc(N3CCCCC3)c2)cc1-c1ccc(C(=O)NCC2CC2)cc1 [GSK1917008] | 16
4 | Cl.Cl.NCC(NC(=O)c1cc(-c2cccnc2)c(-c2ccnc3[nH]ccc23)s1)c1ccccc1 (stereo not drawn) [GSK1323434] | 16
5 | COc1cccc(-c2nc(-c3ccccc3)[nH]c2-c2ccncc2)c1 [SB-610250] | 8
6 | Cn1cc(-c2cnc(N)c3c(-c4ccc5c(c4)CCN5C(=O)Cc4ccccc4)csc23)cn1 [GSK2593074] | 62
7 | CN(C)CCNS(=O)(=O)c1ccc(-c2ccnc3[nH]ccc23)cc1 [GSK977620] | 7
8 | O=C(Nc1n[nH]c2nc(-c3cccc(O)c3)ccc12)C1CC1 [SB-711805] | 0
9 | Nc1cccc(-c2ccc3c(N)n[nH]c3c2)c1 [GSK2193613] | 13
10 | Cl.O=C(Nc1ccc(Oc2ccc3[nH]c(NC(=O)c4ccco4)nc3c2)cc1)Nc1cc(C(F)(F)F)ccc1F [GW683134] | 8
11 | COc1cccc2c(-c3ccncc3)c(-c3ccc(F)cc3)nn12 [GW468513] | 14
12 | COc1cc(Nc2ccnc3cc(-c4ccncc4)ccc23)cc(OC)c1OC.Cl [GW494610] | 28
13 | O=C(O)C(F)(F)F.O=c1[nH]ccc2nc(N[C@@H]3CCNC3)nc(Nc3ccc4c(c3)S(=O)(=O)CC4)c12 [GSK2181306] | 3
14 | Cl.N#CCc1ccc(Nc2nccc(Nc3ccc(Oc4ccccc4)cc3)n2)cc1 [GW639905] | 26
15 | Cc1ccc(O)cc1Nc1ccnc2cc(-c3ccc(CN4CCCCC4)o3)ccc12 [GW557777] | 26
16 | Cl.Cl.NC(CNC(=O)c1cc(Br)c(-c2ccnc3[nH]ccc23)s1)c1ccccc1 (stereo not drawn) [GSK1322949] | 10
17 | CN(c1ccc2c(c1)nc(NCc1ccccc1)n2C)c1ccnc(Nc2ccc(CS(C)(=O)=O)cc2)n1.Cl [GW811603] | 0
18 | Cc1ccc(O)cc1Nc1ccnc2ccc(C(C)(C)C)cc12 [GW856805] | 13
19 | COC(=O)Nc1nc2ccc(Oc3ccc(NC(=O)Nc4cc(C(F)(F)F)ccc4F)cc3)cc2[nH]1.Cl [GW654607] | 12
20 | Cn1cc(-c2ccc3c(c2)CCN3C(=O)Cc2cc(F)cc(C(F)(F)F)c2)c2c(N)ncnc21 [GSK2635225] | 2
21 | COc1cccc(CC(=O)N2CCc3cc(-c4cn(C)c5ncnc(N)c45)ccc32)c1 [GSK2608899] | 0
22 | N#Cc1cnc2cc(-c3cnc(CNCCN4CCOCC4)s3)ccc2c1Nc1ccc(Oc2ccccc2)cc1 [GW664114] | 94.6
23 | O=C(Nc1n[nH]c2cc(-c3cccs3)ccc12)C1CC1 [SB-731284] | 0
24 | CN(C)CCOc1ccc(-c2cc(-c3ccc(Cl)c(O)c3)c(-c3ccncc3)[nH]2)cc1.Cl.Cl [SB-684387] | 15
25 | Cc1cccc(Nc2nc(NCCN)ncc2C(N)=O)c1 [GSK1292139] | 0
26 | COC(=O)Nc1nc2cc(Oc3ccc(NC(=O)Nc4cccc(SC)c4)cc3)ccc2[nH]1.Cl [GW697999] | 10
27 | Nc1ncnc2scc(-c3ccc(NC(=O)Cc4cc(F)ccc4F)cc3)c12.O=C(O)C(F)(F)F [SB-731254-M] | 2
28 | CC(C)c1nc(-c2ccc(F)c(NS(=O)(=O)c3c(F)cccc3F)c2)c(-c2ccnc(Nc3ccc(N4CCOCC4)nc3)n2)s1 [GSK1804250] | 99.5
29 | NCCC(NC(=O)c1cc(Br)c(-c2ccnc3[nH]ccc23)s1)c1ccccc1.O=C(O)C(F)(F)F.O=C(O)C(F)(F)F (stereo not drawn) [GSK1307810] | 9
30 | COc1ccc(NC(=O)c2ccoc2)cc1-c1ccc(C(=O)NCC2CC2)cc1 [GW810437] | 0
